The nature of experiment [1]: qHTS assay for small molecule agonists of the p53 signaling pathway (AID 651631; calls by dose curve; further: nearly all actives have a fitted effect of over 15% in size; further: potency means the concentration at half of the fitted maximal effect). In outline: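 Fluorescence intensity from cleaved LiveBLAzer B/G substrate (2 h, room temperature) served as the signal. Beforehand, HCT-116 reporter cells bearing p53 response elements were treated 16 h at 37 °C with DMSO-dissolved compounds.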
(In general: Quantitative high-throughput screening tests each substance at several concentrations.)

The nature of experiment [2]: qHTS assay for small molecules that induce genotoxicity in human embryonic kidney cells expressing luciferase-tagged ATAD5 (AID 651632). Further: nearly all actives have a fitted effect of over 15% in size. In outline:
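Luminescent reporter readout, HEK293T ATAD5-luc line: 16 hr drug exposure (37C, 5% CO2) followed by Amplite, 30 min RT.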

A short description of experiment [3]: qHTS assay for small molecule agonists of the p53 signaling pathway - cell viability (AID 651633; calls by dose curve;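 further: p53RE-bla HCT reporter cells with a stable beta-lactamase p53 reporter; nearly all actives have a fitted effect of over 30% in size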). In outline:
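p53RE-bla cells, seeded at 4,000 per well and rested 5 h at 37 C/5% CO2, received compounds in DMSO for 16 h at 37 C. CellTiter-Glo was then added, and luminescence was read after 30 min at room temperature to gauge cytotoxicity.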

Experiment [4] in a line: qHTS assay for small molecule disruptors of the mitochondrial membrane potential - cell viability (AID 720634; calls by dose curve;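 further: human HepG2 liver cancer cells; nearly all actives have a fitted effect of over 20% in size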). The method in brief: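 HepG2, 1 hr compound, 37 C. ATP luminescence via CellTiter-Glo, 30 min RT, same well as m-MPI.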
Experiment [5] in a line: qHTS assay for small molecule disruptors of the mitochondrial membrane potential (AID 720635). In outline:
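HepG2 cells (2,000/well) attached overnight at 37C, then took compound for 1 hr at 37C, 5% CO2. Mito-MPS dye was added for 30 min; fluorescence was read at 490/535 nm (monomers) and 540/590 nm (aggregates).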

The nature of experiment [6]: qHTS assay to test for compound auto fluorescence at 590 nm (red) in HepG2 cells (AID 720674). In outline: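 Rose Bengal sodium served as the red fluorophore standard. HepG2 monolayers (overnight attachment, MEM with 10% FBS) were exposed to test compounds for 1 hr at 37 C and read at Ex 540/Em 590 nm.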
A short description of experiment [7]: qHTS assay to test for compound auto fluorescence at 535 nm (green) in HepG2 cells (AID 720675).
A short description of experiment [8]: qHTS assay to test for compound auto fluorescence at 460 nm (blue) in HEK293 cells (AID 720678). The method in brief:
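HEK293 cells (2,000/well, medium with 10% dialyzed FBS) attached 4-5 hr, then exposed to compound overnight at 37C, 5% CO2. Blue fluorescence read at 405/460 nm, with triamterene as reference fluorophore.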

Experiment [9] is described as follows: qHTS assay to test for compound auto fluorescence at 590 nm (red) in HEK293 cells (AID 720679). In outline:
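HEK293 cells (2,000/well, 10% dialyzed FBS) attached 4-5 hr, then dosed with compound or DMSO and incubated overnight at 37C, 5% CO2. Red fluorescence read at 540/590 nm, Rose Bengal sodium as reference fluorophore.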

A short description of experiment [10]: qHTS assay to test for compound auto fluorescence at 535 nm (green) in HEK293 cells (AID 720680).
The nature of experiment [11]: qHTS assay to test for compound auto fluorescence at 460 nm (blue) in HEK293 cell free culture (AID 720681). The method in brief: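 Test compounds were pinned into cell-free culture medium (DMEM with 10% FBS) and fluorescence was read directly at Ex/Em 405/460 nm. Signals were expressed as fluorescence equivalents of triamterene, with DMSO vehicle as control.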
Experiment [12] in a line: qHTS assay to test for compound auto fluorescence at 535 nm (green) in HEK293 cell free culture (AID 720682). The method in brief: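 Intrinsic compound fluorescence is measured in culture medium containing 10% FBS, with excitation at 485 nm and detection at 535 nm, referenced to fluorescein.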
Experiment [13] in a line: qHTS assay to test for compound auto fluorescence at 590 nm (red) in HEK293 cell free culture (AID 720683). In outline: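 Tox21 10K library compounds were pinned into cell-free DMEM with 10% FBS and fluorescence was read at excitation 540 nm. Activity is expressed as Rose Bengal sodium equivalency.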
Experiment [14] can be described thus: qHTS assay to test for compound auto fluorescence at 590 nm (red) in HepG2 cell free culture (AID 720684). In outline: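 Red fluorescence (540 nm excitation, 590 nm emission) was measured after compound transfer into cell-free MEM supplemented with 10% FBS. Values are equivalencies against Rose Bengal sodium.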
Experiment [15] can be described thus: qHTS assay to test for compound auto fluorescence at 460 nm (blue) in HepG2 cell free culture (AID 720685). In outline: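 Compound (23 nL) or DMSO pinned into cell-free MEM with 10% FBS; blue fluorescence read at 405/460 nm excitation/emission, expressed as auto-fluorescence equivalency to triamterene.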
The nature of experiment [16]: qHTS assay to test for compound auto fluorescence at 535 nm (green) in HepG2 cell free culture (AID 720686).
Experiment [17] in a line: qHTS assay to test for compound auto fluorescence at 460 nm (blue) in HepG2 cells (AID 720687). The method in brief: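 Cells (2,000/well in MEM with 10% FBS) attached overnight at 37 C, then were exposed to compound or DMSO for 1 hr at 37 C, 5% CO2. Fluorescence read at Ex/Em 405/460 nm, expressed as triamterene-equivalent signal.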
The target in experiment [18] is Glucocorticoid receptor (Homo sapiens) (UniProt P04150). The experiment can be described thus: qHTS assay to identify small molecule agonists of the glucocorticoid receptor (GR) signaling pathway (AID 720691; active means well fitted activation curve with a large enough effect in the signal ratio in the repeat runs, not every such curve was filed as active; the % refers to the signal ratio). Particulars: GR-bla HeLa, beta-lactamase reporter ratio, 18 h; activation: at 62.4 µM (top of the series). In outline: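 qHTS in GR-bla HeLa cells: 4 h settling at 37 C/5% CO2, 18 h compound incubation at 37 C, 2 h LiveBLAzer B/G FRET substrate at room temperature, fluorescence intensity measured.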
Sequence of Glucocorticoid receptor (Homo sapiens) (P04150 whole entry, looked up): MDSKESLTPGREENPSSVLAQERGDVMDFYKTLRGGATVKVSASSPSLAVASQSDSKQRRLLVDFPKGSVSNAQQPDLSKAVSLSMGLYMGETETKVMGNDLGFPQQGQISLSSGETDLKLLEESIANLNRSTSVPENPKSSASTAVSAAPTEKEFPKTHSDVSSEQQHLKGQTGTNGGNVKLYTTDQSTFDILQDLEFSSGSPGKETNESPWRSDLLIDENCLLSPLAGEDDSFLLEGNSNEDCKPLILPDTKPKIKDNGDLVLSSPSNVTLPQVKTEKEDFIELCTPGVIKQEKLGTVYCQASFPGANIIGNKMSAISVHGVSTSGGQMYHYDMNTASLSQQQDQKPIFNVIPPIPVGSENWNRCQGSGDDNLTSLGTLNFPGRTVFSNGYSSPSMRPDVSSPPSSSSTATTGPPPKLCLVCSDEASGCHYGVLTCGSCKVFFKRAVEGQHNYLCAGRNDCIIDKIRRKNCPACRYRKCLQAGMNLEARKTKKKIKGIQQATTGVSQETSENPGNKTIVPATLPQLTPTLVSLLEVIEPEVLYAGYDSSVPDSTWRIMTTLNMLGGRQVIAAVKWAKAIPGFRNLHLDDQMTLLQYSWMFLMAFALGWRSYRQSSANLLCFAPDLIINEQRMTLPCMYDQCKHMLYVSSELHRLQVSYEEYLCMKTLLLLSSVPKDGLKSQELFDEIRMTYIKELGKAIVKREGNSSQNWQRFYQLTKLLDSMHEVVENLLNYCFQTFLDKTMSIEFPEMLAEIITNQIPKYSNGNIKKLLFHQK

A short description of experiment [19]: qHTS assay for small molecules that induce genotoxicity in human embryonic kidney cells expressing luciferase-tagged ATAD5 - cell viability (AID 651634; calls by dose curve; further: nearly all actives have a fitted effect of over 25% in size). In outline:
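Viability read: CellTiter-Fluor fluorescence, 30 min at 37C. Cells: HEK293T, luciferase-tagged ATAD5. Exposure: 15.5 hr, 37C, 5% CO2, compound or DMSO vehicle.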

Experiment [20] deals with Glucocorticoid receptor (Homo sapiens) (UniProt P04150). The experiment can be described thus: qHTS assay to identify small molecule antagonists of the glucocorticoid receptor (GR) signaling pathway (AID 720692; active means well fitted inhibition curve with a large enough effect in the signal ratio in the repeat runs, not every such curve was filed as active; the % refers to the signal ratio). In outline: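 Inhibition of glucocorticoid signalling is measured in HeLa cells with a GRE-controlled beta-lactamase reporter; cells are co-treated with compound and 5 nM dexamethasone (final) for 18 h before FRET substrate readout.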

“And” between values parts separate entries of the source, which are not always exact repeats. Identical values can stand only once. Inconclusive results are not listed. The source made the active and inactive calls. Unless noted, the call rests on the fitted dose curve; in most records, active means well fitted curve in the direction sought with a large enough effect in the repeat runs; inconclusive means weak or mixed curves; inactive means no such curve, though single readings can be large; an effect the other way counts as inactive or inconclusive.

As to `CCCCCC(N)=O`, the Potency entry in experiment [1], in [3], in experiment [4] and in experiment [5] was “inactive” each time. Further, the result in experiment [2], in [6], in experiment [7], in experiment [8], in experiment [9] and in experiment [10] was inactive. The molecule was called inactive in [11], in experiment [12], in [13], in experiment [14], in [15] and in experiment [16]. In [17], the outcome was inactive.
For `COc1ccc(Nc2ccccc2)c(C)c1`, the Potency entry in [1], in [3], in [4] and in experiment [18] was “inactive” throughout. The call in experiment [2], in [6], in experiment [7], in experiment [8], in experiment [9] and in experiment [10] was inactive. Besides, the call in [11], in [12], in [13], in [14], in experiment [15] and in experiment [16] was inactive. Moreover, the result in experiment [17] was inactive.
In the case of `CCCSc1ccc2nc(NC(=O)OC)[nH]c2c1`, the Potency in experiment [1] is 320 nM (active) and 306 nM (active). The Potency entry in [3], in experiment [4] and in experiment [18] was “inactive” in each case. Further, the outcome in experiment [6], in experiment [7], in experiment [8], in experiment [9], in experiment [10] and in experiment [11] was inactive. Besides, the molecule was classed as inactive in experiment [12], in experiment [13], in [14], in experiment [15], in [16] and in [17].
Turning to `CCCCN(CCCC)CCCC`, the Potency result in [1], in experiment [3], in [19], in [18] and in experiment [20] was “inactive” each time. Moreover, the outcome in [2], in [6], in experiment [7], in experiment [8], in experiment [9] and in experiment [10] was inactive. Besides, the molecule was called inactive in experiment [11], in experiment [12], in [13], in experiment [14], in experiment [15] and in experiment [16]. The molecule was called inactive in experiment [17].
With `C/C=C1/CC2C=CC1C2` (centres undefined), the Potency entry in experiment [1], in [3], in [4] and in experiment [18] was “inactive” in each case. The outcome in experiment [2], in experiment [6], in experiment [7], in [10], in experiment [11] and in experiment [12] was inactive. Besides, the outcome in experiment [13], in experiment [14] and in experiment [16] was inactive.
In the case of `C[Si](O[Si](C)(C)C)O[Si](C)(C)C`, the Potency result in experiment [1], in experiment [3], in [4] and in experiment [18] was “inactive” in each case. The call in [2], in [6], in experiment [7], in experiment [8], in [10] and in experiment [11] was inactive. Also, the result in experiment [12], in experiment [13], in [14], in experiment [16] and in experiment [17] was inactive.
Regarding `CCCCCCCCCCCCS`, the Potency result in experiment [1], in [3], in experiment [4] and in experiment [5] was “inactive” each time. For the same molecule, the molecule was classed as inactive in [2], in experiment [6], in experiment [7], in [9], in experiment [10] and in [11]. Also, the call in experiment [12], in [13], in [14], in experiment [16] and in experiment [17] was inactive.
For `O=C(O)c1ccc(C(=O)O)cc1`, the Potency result in [1], in experiment [3], in experiment [4], in [18] and in [20] was “inactive” throughout. Moreover, the molecule was called inactive in experiment [2], in experiment [6], in experiment [7], in experiment [8], in [9] and in experiment [10]. The outcome in [11], in experiment [12], in [13], in experiment [14] and in experiment [16] was inactive.
With `O=S1(=O)CC=CC1`, the Potency entry in experiment [1], in [3], in [4], in [18] and in experiment [20] was “inactive” throughout. Moreover, the call in experiment [2], in [6], in [7], in experiment [8], in [10] and in experiment [11] was inactive. Further, the molecule was called inactive in experiment [12], in [13], in experiment [14], in experiment [15], in [16] and in [17].

The record behind these values is PubChem BioAssay (Tox21).
